Source: PubChem BioAssay (National Center for Advancing Translational Sciences (NCATS))
An excerpt weighted towards active compounds, which were near 2.8% of everything screened.
POLK inh: DNA polymerase kappa (human) inhibition; 400,000 compounds, 0.53% hits; Potency, µM (highest dose often 107 µM), actives largely listed as inhibitors; Q9UBT6; purified Pol kappa, fluorescent DNA synthesis assay, 10 min; AID 588579
Target sequence (Q9UBT6 whole entry, looked up): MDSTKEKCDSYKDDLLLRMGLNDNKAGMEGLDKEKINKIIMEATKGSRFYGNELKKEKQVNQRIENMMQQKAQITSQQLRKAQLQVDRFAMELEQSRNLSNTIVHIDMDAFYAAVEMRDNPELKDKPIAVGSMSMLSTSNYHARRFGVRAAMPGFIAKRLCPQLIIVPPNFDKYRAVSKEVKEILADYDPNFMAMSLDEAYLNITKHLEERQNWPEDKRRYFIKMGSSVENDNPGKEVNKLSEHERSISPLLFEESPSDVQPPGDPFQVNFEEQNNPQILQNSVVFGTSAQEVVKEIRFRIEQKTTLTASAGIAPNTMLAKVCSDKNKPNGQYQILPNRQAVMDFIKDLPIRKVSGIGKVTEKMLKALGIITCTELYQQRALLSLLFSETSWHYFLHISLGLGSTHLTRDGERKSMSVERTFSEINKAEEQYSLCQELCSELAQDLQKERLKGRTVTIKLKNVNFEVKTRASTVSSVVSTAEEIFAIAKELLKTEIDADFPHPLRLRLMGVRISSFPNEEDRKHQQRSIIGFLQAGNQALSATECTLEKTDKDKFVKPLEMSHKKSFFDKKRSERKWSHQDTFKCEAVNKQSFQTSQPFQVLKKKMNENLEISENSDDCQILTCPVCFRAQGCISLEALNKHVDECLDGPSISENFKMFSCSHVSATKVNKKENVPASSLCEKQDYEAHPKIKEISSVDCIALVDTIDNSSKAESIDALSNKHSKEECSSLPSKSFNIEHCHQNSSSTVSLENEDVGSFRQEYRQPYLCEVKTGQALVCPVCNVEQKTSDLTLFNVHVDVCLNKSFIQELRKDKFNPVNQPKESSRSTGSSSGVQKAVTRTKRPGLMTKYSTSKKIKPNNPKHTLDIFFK
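Enzyme at 10 nM met test compounds for 15 min at room temperature. Substrate addition (50 nM final) began the reaction, which was monitored by fluorescence at 0 and 10 min.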
PI5P4Ka inh: inhibitors of human PI5P4K alpha; P48426; PI5P4Kalpha enzyme, ADP-Glo luminescence, 60 min; active compounds read low; max response, %; 330,000 compounds, 1.2% hits; active = max response of -50% or lower; inconclusive = between -30% and -50%; inactive = -30% or higher; note: value at the top dose of about 77 µM
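ADP-Glo luminescence end-point after a 60 min room-temperature kinase reaction. PI5P4Kalpha and substrate in HEPES pH 7.4 buffer with EGTA, 0.1% CHAPS and 5% DMSO; ATP at 5 microM final.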
POLH inh: blocks human DNA polymerase eta activity; Q9Y253; recombinant Pol eta, fluorescent DNA replication assay; Potency, µM (top dose mostly 114 µM), usual class: inhibitors; 390,000 compounds, 1.2% hits; AID 588591
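Pol eta (10 nM) was preincubated with compounds for 15 min at room temperature, after which fluorescent replication substrate (50 nM final) was added to start the reaction. Fluorescence was read kinetically at 0 and 10 min.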
Pol beta inh: blocks human DNA polymerase beta activity; Potency, µM (series often up to 114 µM), usual class: inhibitors; P06746; 340,000 compounds, 1.3% hits; Pol beta primer extension/strand displacement, fluorescence kinetic; AID 485314
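Curves were derived by four-parameter Hill fits of normalized qHTS data. The kinetic fluorescent primer-extension read was taken at 0 and 10 min after 50 nM substrate, following a 15 min room-temperature preincubation of 10 nM enzyme with compounds.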
WRN inhibitor: blocks human WRN helicase | Q14191 | WRN helicase unwinding, fluorescent forked duplex, kinetic | Potency, µM (doses to about 114 µM), usual class: inhibitors | 360,000 compounds, 0.46% hits | AID 651768; note: nearly all actives have a fitted effect of over 55% in size
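Screening of the MLSMR collection measured strand separation of a quenched forked DNA duplex (100 nM) by 20 nM WRN with 2 mM ATP, all final. Compounds were preincubated with enzyme 15 min at room temperature.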
Pol iota inh: inhibitors of human DNA polymerase iota; Q9UNA4; Pol iota fluorescent replication assay, 10 min; Potency, µM (highest dose often 115 µM), usual class: inhibitors; 390,000 compounds, 1% hits; AID 588590
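Pol iota at 10 nM preincubated 15 min with compounds at room temperature; reaction started with fluorescent substrate, 50 nM final. Fluorescence read kinetically at 0 and 10 min; buffer-only wells as negative control.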
Hits are given with their value; 0 = inactive; ? = inconclusive; - = not tested or not shown; [ ] = another dose, or the depositor's remark. Unless noted, calls come from the whole dose curve; as a rule, active = well fitted curve in the direction sought with a large enough effect; inconclusive = small, poorly fitted or top-dose-only effect, or another doubt; inactive = no such curve, though single readings can be large; an effect the other way counts as inactive or inconclusive.

SMILES | POLK inh | PI5P4Ka inh | POLH inh | Pol beta inh | WRN inhibitor | Pol iota inh
CC1(C)CC(=O)C(C2(O)C(=O)NC(=O)NC2=O)=C(O)C1 | 0 | - | 0 | 0 | 0 | 8.91µM
CC12CCC3C4CCC(=O)C(O)=C4CCC3C1CCC2OC(=O)CCC1CCCC1 (stereo not given) | 0[19.4 µM] | - | - | - | - | -
O=C(O)c1cc(S(=O)(=O)Nc2ccccc2C(=O)O)ccc1O | 0 | -53.7 | 0 | ? | 0 | 0
C/C(=N\NC(=O)c1ccncc1)c1c(O)n(Cc2ccccc2)c(=O)[nH]c1=O | 0 | ? | 0 | ? | 0 | 0
C=CCN1C(=O)NC(=O)/C(=C/c2ccc(OC)c(CSc3ccccn3)c2)C1=O | 0 | -71 | ? | 0 | ? | 0
O=C1NC(=O)C(=Cc2ccc(Sc3ccccc3)o2)C(=O)N1 | 0 | -52 | ? | 0 | 11µM | ?
COC1CC2C=C(C)C=CC=CC(=O)NC(c3ccccc3)CC=CCCC(O)CC(=O)C2=C1O (stereo not given) | - | -83.7 | - | - | ? | -
CC(C)CCC(=O)OC1CCC2C3CCC4=CC(=O)CC[C@]4(C)C3CC[C@]12C (stereo not given in full) | 0[19.4 µM] | - | - | - | - | -
COc1cc(N2CCOCC2)ccc1/C=C1\C(=O)NC(=O)N(Cc2ccc3c(c2)OCO3)C1=O | 0 | ? | 0 | 0 | 50µM | 0
Cc1oc2ccc(O)c(CN3CCCCCC3)c2c1C(=O)Nc1cccc(Cl)c1C | 0 | - | ? | 0 | - | 0
O=C1NC(=O)C(Sc2ccccc2[N+](=O)[O-])C(=O)N1 | 0 | -54 | 0 | 0 | ? | 10µM
C/C(=N\NC(=O)c1ccccc1)c1c(O)n(C2CCCCC2)c(=O)[nH]c1=O | 0 | -51 | 0 | 0 | 0 | 0
CN(C)c1ccc(/C=C2\C(=O)NC(=O)N(Cc3ccc(F)cc3)C2=O)cc1 | 0 | 0 | 0 | 0 | 0 | 0
C[C@H]1COC2=C1C(=O)C(=O)c1c2ccc2c1CCCC2(C)C | ? | -51.5 | 35.5µM | 22.4µM | ? | 22.4µM
CCn1c(C)cc(/C=C2\C(=O)NC(=O)N(c3ccccc3C)C2=O)c1C | 0 | 0 | 0 | 0 | 0 | 0
O=c1[nH]c2ccccc2n1C1CCN(CCCC(c2ccc(F)cc2)c2ccc(F)cc2)CC1 | ? | -51 | 0 | 0 | 0 | ?
Cc1cc(C=C2C(=O)N(C)C(=S)N(C)C2=O)c(C)n1C1CCCCC1 | 0 | ? | 14µM | 40µM | 0[11.6 µM] | ?
C=CCn1c(O)c(/C=N/NC(=O)c2ccncc2)c(=O)[nH]c1=O | 0 | -50.4 | 0 | 0 | 0 | 0
COC(=O)COc1ccc(C[C@@H](C)NC[C@H](O)c2cccc(Cl)c2)cc1 | 0 | - | - | - | - | -
N#Cc1c(Oc2cccc(OS(=O)(=O)CCCC(F)(F)F)c2)cccc1C(F)(F)F | 0 | - | - | - | - | -
CCCCC(=O)N/N=C/c1c(O)n(Cc2ccc(F)cc2)c(=O)[nH]c1=O | 0 | 0 | 0 | 0 | 0 | 0
c1ccc(CN2CCC3(CCNCC3)CC2)cc1 | 0 | - | - | - | - | -
CN1CCN(C(=O)COc2ccc(S(=O)(=O)Nc3ccc(F)cc3)cc2)CC1 | 0 | 0 | 0 | 0 | 0 | 0
O=C1NC(=O)C(=Cc2ccc(OCCOc3ccc([N+](=O)[O-])cc3)cc2)C(=O)N1 | 0 | -62.5 | 79.4µM | ? | 0[11.6 µM] | ?
C[C@@H]1C[C@H](C)C[C@H](C)[C@@H](O)CC(=O)O[C@H]([C@H]2CCC[C@H]2C(=O)O)C/C=C/C=C(/C#N)[C@H](O)[C@@H](C)C1 | 0 | - | - | - | - | -
SMILES | POLK inh | PI5P4Ka inh | POLH inh | Pol beta inh | WRN inhibitor | Pol iota inh
CC(=O)Nc1ccc(C=C2C(=O)NC(=O)NC2=O)cc1 | 0 | ? | 0 | - | ? | 0
CC(=O)OCC1=C[C@H]2[C@@H]3C(C)(C)[C@]3(OC(=O)Cc3ccccc3)C[C@@H](C)[C@]2(O)[C@@H]2C=C(C)C(=O)[C@@]2(O)C1 | 0[12 µM] | - | - | - | - | -
O=C1NC(=O)C(=Cc2cccc(OCCOc3ccccc3)c2)C(=O)N1 | 0 | -51.7 | 0 | 0 | 0 | ?
O=C(Nc1ccc(Br)cc1C(=O)O)c1ccc2c(c1)C(=O)N(Cc1ccccc1)C2=O | 0 | -73.7 | 28.2µM | 0 | ? | 0
O=C1NC(=O)C(=Cc2ccc(-c3ccc(Cl)cc3)o2)C(=O)N1 | 0 | 0 | 79µM | 0 | 0 | 11µM
CCCCN1C(=O)NC(=O)/C(=C/c2cnc(SC)nc2)C1=O | 0 | -85 | 0 | 0 | 40µM | 0
O=C1OC(=O)C2C3CCC(O3)C12 (stereo not given) | ? | - | 0 | 0 | - | 0
CC(C)C[C@H]1C(=O)N2CCC[C@H]2[C@]2(O)O[C@](NC(=O)[C@@H]3C=C4c5cccc6[nH]cc(c56)C[C@H]4N(C)C3)(C(C)C)C(=O)N12 | 0 | ? | 0 | - | 0 | 11.2µM
O=C(N/N=C/c1c(O)n(Cc2ccc(F)cc2)c(=O)[nH]c1=O)c1ccccc1 | 0 | ? | 0 | 0 | 0 | 0
O=C(CSc1nnc(NC(=O)C2CC2)s1)NCc1ccccc1Cl | 0 | 0 | 0 | 0 | 0 | 0
CCOc1cc(C=C2C(=O)NC(=O)NC2=O)ccc1OS(=O)(=O)c1ccccc1 | 0 | -62.8 | 0 | 0 | 44.7µM | 0
COC(=O)/C(C)=C\CC12OC(C)(C)C3CC(C=C4C(=O)c5c(OC)c6c(c(CC=C(C)C)c5OC431)OC(C)(CCC=C(C)C)C=C6)C2=O (stereo not given) | 0 | - | - | - | - | -
Nc1ccc2ccccc2c1 | 0 | 0 | 0 | - | 0 | 0
[Cl][In]([Cl])[Cl] | 0 | - | - | - | - | 17.8µM
O=C(N/N=C/c1c(O)n(Cc2ccccc2)c(=O)[nH]c1=O)c1ccncc1 | 0 | -55.7 | 0 | 0 | ? | 0
O=C1NC(=O)C(=Cc2ccc(N3CCOCC3)cc2)C(=O)N1 | 0 | 0 | 0 | 0 | 0 | ?
Oc1c(Cl)cc(Cl)cc1CN1CCN(Cc2ccccc2)CC1 | 0 | - | 0 | 0 | 0 | 31.6µM
O=C(c1cncc(Br)c1)N1CCN(S(=O)(=O)c2ccc3ccccc3c2)CC1 | 0 | 0 | 0 | - | 0 | 0
NNc1n[nH]c(=S)n1N | 0 | 0 | 0 | 0 | 0 | 16µM
C/C(=N\NC(=O)c1ccccc1O)c1c(O)n(C2CCCCC2)c(=O)[nH]c1=O | 0 | 0 | 0 | 0 | 0 | 0
Cc1ccccc1[N+](=O)[O-] | 0 | 0 | 0 | - | 0 | 0
COC(=O)[C@]1(C)CC[C@@]2(C)CC[C@@]3(C)C4=CC=C5C(=CC(=O)C(O)=C5C)[C@@]4(C)CC[C@@]3(C)C2C1 (stereo not given in full) | 0 | - | - | - | - | -
